Assay [1] can be described thus: antimalarial activity against Dd2 strain (AID 2302;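 active means growth inhibition above 50% at the single 2 µM test dose, taken to imply half-maximal potency below 2 µM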;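 further: 0% = DMSO untreated growth and 100% = chloroquine plus artemisinin killed control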). As to conditions: P. falciparum Dd2 in RBCs, LDH growth readout, 72 h; at 2 µM; active compounds read high.
The nature of assay [2]: human hepatoma cell viability loss – ATP luminescence, cytotoxicity control for P. falciparum antimalarial project, primary screen (AID 2303;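 active means inhibition above 50%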;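 further: 0% = DMSO wells and 100% = digitonin-killed cells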). As to conditions: HepG2 viability, 24-48 h, at 10 µM, active compounds read high.
For assay [3], the target named is L-lactate dehydrogenase (Plasmodium falciparum (isolate CDC / Honduras)) (UniProt Q27743). As to the kind of experiment: PfLDH activity inhibition – cell lysate, 3D7 strain, counter-screen for P. falciparum growth inhibition project (AID 2304).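 Further: 0% = vehicle and 100% = reference inhibitor.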 Particulars: P. falciparum 3D7 crude extract, LDH APAD/NBT absorbance; at 2 µM; active compounds read high.
The nature of assay [4]: inhibition of 3D7 malaria parasite growth – strain 3D7 (AID 2306).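 Further: 0% = DMSO wells and 100% = chloroquine plus artemisinin control wells.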 As to conditions: P. falciparum 3D7 erythrocytic growth, LDH absorbance, 72 h; at 2 µM; active compounds read high.
Assay [5] concerns the target Calcium-dependent protein kinase 1 (Plasmodium falciparum (isolate 3D7)) (UniProt P62344). Kind of assay: PfCDPK1 kinase inhibitors, biochemical, TCAMS library (AID 1159585; cut-off not given, nearly all actives have IC50 up to about 0.98 µM;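 further: inhibitors leave more ATP so luminescence rises with inhibition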). As to conditions: recombinant PfCDPK1, Kinase-Glo ATP depletion luminescence. On the technique in general: Kinase-Glo measures the ATP left after a reaction by luminescence.
Assay [6] deals with Plasmodium falciparum protein kinase 6 (PK6, PF3D7_1337100) (UniProt Q8IDW1). Kind of assay: PfPK6 kinase inhibitors, biochemical, TCAMS library (AID 1159586). Particulars: recombinant PfPK6, Kinase-Glo ATP depletion luminescence.
The target of assay [7] is Protein kinase 7 (PK7), Plasmodium falciparum 3D7 (PF3D7_0213400) (UniProt Q7YTF7). As to the kind of experiment: inhibition of Plasmodium PK7 catalytic activity – biochemical, TCAMS antimalarial set, Kinase-Glo luminescence (AID 1159587). As to conditions: recombinant PfPK7, Kinase-Glo ATP depletion luminescence.
Assay [8] concerns the target Calcium-dependent protein kinase 4 (Plasmodium falciparum (isolate 3D7)) (UniProt Q8IBS5). As to the kind of experiment: PfCDPK4 kinase inhibitors, biochemical, TCAMS library (AID 1159588; cut-off not given, nearly all actives have IC50 up to about 0.91 µM). Particulars: recombinant PfCDPK4, Kinase-Glo ATP depletion luminescence.

Unmarked numbers belong to inactive results. For some of these results: Potency and affinity values are given separately. Activity calls are given as the source filed them. Unless noted, how the calls were made is not given here.

Sequence of Calcium-dependent protein kinase 4 (Plasmodium falciparum (isolate 3D7)) (Q8IBS5 whole entry, looked up): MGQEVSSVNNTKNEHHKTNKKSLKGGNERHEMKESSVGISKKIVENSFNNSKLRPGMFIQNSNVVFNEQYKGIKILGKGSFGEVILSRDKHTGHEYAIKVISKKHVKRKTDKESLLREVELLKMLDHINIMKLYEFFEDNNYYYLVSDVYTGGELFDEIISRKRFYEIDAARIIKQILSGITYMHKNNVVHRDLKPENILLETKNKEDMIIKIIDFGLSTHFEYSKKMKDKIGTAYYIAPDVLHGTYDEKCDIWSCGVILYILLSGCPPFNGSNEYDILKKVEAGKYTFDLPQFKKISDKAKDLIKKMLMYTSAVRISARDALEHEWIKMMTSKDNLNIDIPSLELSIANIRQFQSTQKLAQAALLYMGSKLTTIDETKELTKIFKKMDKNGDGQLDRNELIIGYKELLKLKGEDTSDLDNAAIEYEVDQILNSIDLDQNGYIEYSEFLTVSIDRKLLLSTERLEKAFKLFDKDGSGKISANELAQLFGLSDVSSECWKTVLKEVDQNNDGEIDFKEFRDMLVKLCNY
Sequence of Plasmodium falciparum protein kinase 6 (PK6, PF3D7_1337100) (Q8IDW1 1-305): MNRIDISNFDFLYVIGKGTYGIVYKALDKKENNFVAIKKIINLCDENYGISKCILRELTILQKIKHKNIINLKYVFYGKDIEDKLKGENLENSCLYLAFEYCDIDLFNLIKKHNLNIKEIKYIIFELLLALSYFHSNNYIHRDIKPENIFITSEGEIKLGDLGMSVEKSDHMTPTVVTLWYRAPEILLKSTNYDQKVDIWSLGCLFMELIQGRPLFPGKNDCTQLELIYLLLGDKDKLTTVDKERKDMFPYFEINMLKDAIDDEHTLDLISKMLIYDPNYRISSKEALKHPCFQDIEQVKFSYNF
Sequence of Protein kinase 7 (PK7), Plasmodium falciparum 3D7 (PF3D7_0213400) (Q7YTF7 1-343): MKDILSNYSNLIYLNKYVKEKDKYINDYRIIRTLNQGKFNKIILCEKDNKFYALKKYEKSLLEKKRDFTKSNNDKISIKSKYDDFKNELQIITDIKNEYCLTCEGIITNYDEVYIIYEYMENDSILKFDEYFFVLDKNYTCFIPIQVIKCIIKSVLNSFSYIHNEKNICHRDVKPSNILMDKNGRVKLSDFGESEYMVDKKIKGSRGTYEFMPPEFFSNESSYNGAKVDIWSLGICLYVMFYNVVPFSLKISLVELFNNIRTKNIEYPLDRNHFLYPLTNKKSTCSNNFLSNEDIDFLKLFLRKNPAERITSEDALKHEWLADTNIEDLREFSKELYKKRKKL
Sequence of Calcium-dependent protein kinase 1 (Plasmodium falciparum (isolate 3D7)) (P62344 whole entry, looked up): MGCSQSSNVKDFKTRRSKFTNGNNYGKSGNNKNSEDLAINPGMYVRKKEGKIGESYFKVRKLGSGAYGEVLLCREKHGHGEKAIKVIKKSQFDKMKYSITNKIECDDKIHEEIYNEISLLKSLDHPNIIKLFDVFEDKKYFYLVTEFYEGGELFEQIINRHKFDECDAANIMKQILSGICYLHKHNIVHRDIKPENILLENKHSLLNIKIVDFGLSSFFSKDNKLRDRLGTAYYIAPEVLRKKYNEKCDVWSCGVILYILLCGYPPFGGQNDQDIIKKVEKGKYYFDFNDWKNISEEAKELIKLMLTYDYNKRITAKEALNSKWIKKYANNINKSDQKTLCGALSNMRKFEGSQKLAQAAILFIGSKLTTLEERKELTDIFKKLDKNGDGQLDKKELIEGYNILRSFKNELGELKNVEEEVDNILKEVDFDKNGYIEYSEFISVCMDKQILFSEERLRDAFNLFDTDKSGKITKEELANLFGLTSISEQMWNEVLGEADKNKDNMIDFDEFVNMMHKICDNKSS
Sequence of L-lactate dehydrogenase (Plasmodium falciparum (isolate CDC / Honduras)) (Q27743 whole entry, looked up): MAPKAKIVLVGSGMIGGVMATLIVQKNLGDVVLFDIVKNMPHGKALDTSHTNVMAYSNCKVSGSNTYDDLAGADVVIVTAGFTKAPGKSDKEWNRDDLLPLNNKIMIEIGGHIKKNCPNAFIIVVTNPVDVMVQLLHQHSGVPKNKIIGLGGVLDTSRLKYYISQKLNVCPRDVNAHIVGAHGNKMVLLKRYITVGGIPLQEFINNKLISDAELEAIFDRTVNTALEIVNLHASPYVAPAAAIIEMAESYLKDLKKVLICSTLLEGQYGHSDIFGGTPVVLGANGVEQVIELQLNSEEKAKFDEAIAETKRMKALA

As to `Cc1nc2nc(N)nc(N)c2c(C)c1Cc1cccc(F)c1`, the figures for the growth inhibition in assay [1] and in assay [4] were 1% and 96% (active), respectively. Further, the inhibition in assay [2] is 65% (active); in assay [3], -5%. The result in assay [5], in assay [6], in assay [7] and in assay [8] was inactive.

Take `O=[N+]([O-])c1ccc(C(O)P(=O)(c2ccccc2)c2ccccc2)cc1` (stereo not given): the growth inhibition in assay [1] was 1%; in assay [4], 98% (active). Besides, the inhibition is 1% in assay [2] and 0% in assay [3]. Also, the outcome in assay [5], in assay [6], in assay [7] and in assay [8] was inactive.

Consider `Cc1ccc(Oc2ccccc2NC(=O)CCc2nc3ccccc3c(=O)[nH]2)cc1`, for which the growth inhibition in assay [1] was 99% (active); in assay [4] it was 100% (active). For the same compound, the inhibition was 3% in assay [2] and -3% in assay [3]. Moreover, the outcome in assay [5], in assay [6], in assay [7] and in assay [8] was inactive.

`O=C(Nc1ccc(OC2CCN(Cc3ccco3)C2)c(Cl)c1)c1ccc2ncccc2c1` (stereo not given): the growth inhibition in assay [1] was 42%; in assay [4] it was 92% (active). Also, the inhibition was 1% in assay [2] and -6% in assay [3]. In addition, the outcome in assay [5], in assay [6], in assay [7] and in assay [8] was inactive.

With `CN(CCCNC(=S)NC12CC3CC(CC(C3)C1)C2)CCCNc1ccnc2cc(Cl)ccc12`, the growth inhibition in assay [1] is 98% (active); in assay [4] it was 100% (active). Further, the inhibition in assay [2] is 73% (active); in assay [3], 8%. Besides, the outcome in assay [5], in assay [6], in assay [7] and in assay [8] was inactive.

Turning to `COc1cc2cc(-c3nc4ccccc4[nH]3)c(N)nc2cc1OC`, the growth inhibition in assay [1] and in assay [4] was 100% (active) each time. The inhibition in assay [2] is 91% (active); in assay [3] it was 1%. For the same compound, the result in assay [5], in assay [6], in assay [7] and in assay [8] was inactive.

On to `Cc1cccn2c(=O)c3cc(C(=O)NC(C)c4ccccc4)c(=N)n(CCc4ccccc4)c3nc12` (stereo not given), for which the growth inhibition in assay [1] was 82% (active); in assay [4], 101% (active). Further, the inhibition in assay [2] is 5%; in assay [3], -3%. The outcome in assay [5], in assay [6], in assay [7] and in assay [8] was inactive.

In the case of `O=C(c1cnn(-c2ccccc2)c1C(F)(F)F)N1CCN(c2ccnc3cc(Cl)ccc23)CC1`, the growth inhibition in assay [1] is 94% (active); in assay [4], 89% (active). Besides, the results for the inhibition in assay [2] and in assay [3] were 34% and 6%, respectively. In addition, the result in assay [5], in assay [6], in assay [7] and in assay [8] was inactive.

With `CS(=O)(=O)CCNCc1nc(-c2ccc3ncnc(Nc4ccc(OCc5ccccc5)c(Cl)c4)c3c2)cs1`, the growth inhibition in assay [1] was 55% (active); in assay [4], 99% (active). For the same compound, the inhibition was 13% in assay [2] and 2% in assay [3]. Moreover, the outcome in assay [5], in assay [6], in assay [7] and in assay [8] was inactive.

In the case of `COc1ccc(NC(=O)CCNc2cc(C)nc(NCCc3ccc(F)cc3)n2)cc1`, the growth inhibition is 3% in assay [1] and 98% (active) in assay [4]. Further, the inhibition in assay [2] was 27%; in assay [3], 1%. In addition, the outcome in assay [5], in assay [6], in assay [7] and in assay [8] was inactive.

As for `COc1cc(N)c(Cl)cc1C(=O)NC1CCC(NCC2CCCCC2)CC1` (stereo not given), the growth inhibition in assay [1] was 85% (active); in assay [4] it was 90% (active). For the same compound, the inhibition in assay [2] is 18%; in assay [3] it was 0%. For the same compound, the outcome in assay [5], in assay [6], in assay [7] and in assay [8] was inactive.

For `O=C(Nc1ccc2c(c1)CCC2)c1cccc(N2CCN(c3ccncc3)CC2)c1`, the growth inhibition in assay [1] is 22%; in assay [4], 92% (active). The inhibition was 35% in assay [2] and -2% in assay [3]. Further, the outcome in assay [5], in assay [6], in assay [7] and in assay [8] was inactive.

For the compound `CN1CCC(Oc2cc(NC(=O)Nc3ccc(-c4ccncc4)c(C(F)(F)F)c3)ccc2Cl)CC1`, the growth inhibition was 92% (active) in assay [1] and 100% (active) in assay [4]. Also, the figures for the inhibition in assay [2] and in assay [3] were 30% and -1%, respectively. The outcome in assay [5], in assay [6], in assay [7] and in assay [8] was inactive.

As for `CC(C)(C)OC(=O)NCCc1cccc(-c2c[nH]c3ncc(-c4cccc(NS(C)(=O)=O)c4)cc23)c1`, the growth inhibition in assay [1] is 71% (active); in assay [4] it was 97% (active). Besides, the results for the inhibition in assay [2] and in assay [3] were 16% and -3%, respectively. Also, the outcome in assay [5], in assay [6], in assay [7] and in assay [8] was inactive.

As for `N#CCCN1CCN(Cc2cccc(-c3ccc(-c4nc5ccc(F)cc5[nH]4)cc3)c2)CC1`, the growth inhibition in assay [1] was 35%; in assay [4], 100% (active). The inhibition is 18% in assay [2] and -2% in assay [3]. The outcome in assay [5], in assay [6], in assay [7] and in assay [8] was inactive.

`O=C(Nc1ccc2c(c1)CCN2C1CCN(Cc2cccc(C(F)(F)F)c2)C1)c1ccco1` (stereo not given): the growth inhibition is 92% (active) in assay [1] and 95% (active) in assay [4]. Besides, the inhibition in assay [2] is 4%; in assay [3] it was -1%. The outcome in assay [5], in assay [6], in assay [7] and in assay [8] was inactive.

Take `CC(C)(C)c1cc(Cn2ccnc2)cc(C(C)(C)C)c1O`: the growth inhibition is 3% in assay [1] and 85% (active) in assay [4]. Besides, the inhibition in assay [2] was 4%; in assay [3], -2%. The outcome in assay [5], in assay [6], in assay [7] and in assay [8] was inactive.

As for `CCOc1cc(C)ccc1C1CCN(CCCCNC(=O)c2ccc(NC(=O)c3cc(Cl)cc(Cl)c3)cc2)CC1`, the growth inhibition in assay [1] is 78% (active); in assay [4] it was 99% (active). The inhibition is 4% in assay [2] and -5% in assay [3]. The result in assay [5], in assay [6], in assay [7] and in assay [8] was inactive.

As for `CC(C)CCN1CCC(Oc2ccc(NC(=O)c3cccs3)cc2Cl)C1` (stereo not given), the growth inhibition is 93% (active) in assay [1] and 94% (active) in assay [4]. The inhibition in assay [2] was 17%; in assay [3], 2%. The result in assay [5], in assay [6], in assay [7] and in assay [8] was inactive.

As for `COC(=O)c1ccc(NC(=O)Nc2ccc(Cn3ncc(N4CCCNCC4)c(Cl)c3=O)cc2)cc1`, the results for the growth inhibition in assay [1] and in assay [4] were 43% and 83% (active), respectively. The inhibition in assay [2] and in assay [3] was -1% in each case. Moreover, the result in assay [5], in assay [6], in assay [7] and in assay [8] was inactive.

As usually defined, the inhibition is the relative decrease from the control value, in per cent.
